Bioassay records as filed in PubChem.
Apoferritin bind: candidate novel general anesthetic via apoferritin binding; P02791; apoferritin/1-aminoanthracene competitive binding, fluorescence; Potency, µM (doses to about 77.5 µM), without a hit: at the top dose activity change, negative = displacement, most hits filed as inhibitors; 0.074% of 350,000 active; AID 485281; active means well fitted inhibition curve with a large enough effect; inconclusive means small, poorly fitted or top-dose-only effect; inactive means no such curve, though single readings can be large or run the other way; further: potency means the concentration at half of the fitted maximal effect; on the % scale 0 is the no-effect control and ±100 the full control effect; nearly all actives have a fitted effect of over 20% in size
Target sequence (P02791 2-175 limits assumed): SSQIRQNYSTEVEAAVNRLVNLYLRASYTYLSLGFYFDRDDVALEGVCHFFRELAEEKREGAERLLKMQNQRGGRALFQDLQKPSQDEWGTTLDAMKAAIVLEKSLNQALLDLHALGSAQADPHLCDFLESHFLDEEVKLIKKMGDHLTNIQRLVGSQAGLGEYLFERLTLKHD
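Concentration-response curves derived by four-parameter Hill fitting of normalized fluorescence, where compounds displaced 1-AMA from 10 uM horse apoferritin following a brief 10 min room-temperature incubation; propofol titration acted as positive control.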
D2 PAM-1: potentiates the human D2 dopamine receptor allosterically | potentiation, % (concentration not given with the values) | DiscoveRx D2 beta-arrestin cells, luminescence, 90 min; 100% = 57 uM dopamine signal | AID 624464 | P14416 | 0.23% of 360,000 active; in the data active means potentiation above about 50%; inconclusive means mostly about 30% to 49%
Target sequence (P14416 whole entry, looked up): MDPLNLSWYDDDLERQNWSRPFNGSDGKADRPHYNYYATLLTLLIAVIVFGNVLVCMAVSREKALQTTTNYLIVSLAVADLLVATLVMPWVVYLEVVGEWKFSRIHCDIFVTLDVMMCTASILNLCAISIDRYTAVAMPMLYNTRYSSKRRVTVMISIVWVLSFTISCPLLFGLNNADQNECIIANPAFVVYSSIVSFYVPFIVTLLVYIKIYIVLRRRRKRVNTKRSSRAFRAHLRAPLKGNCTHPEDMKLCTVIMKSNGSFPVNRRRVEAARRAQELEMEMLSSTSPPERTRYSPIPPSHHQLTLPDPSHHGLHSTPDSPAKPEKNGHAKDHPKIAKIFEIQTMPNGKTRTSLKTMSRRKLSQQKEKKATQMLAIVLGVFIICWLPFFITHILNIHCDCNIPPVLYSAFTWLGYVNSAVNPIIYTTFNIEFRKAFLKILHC
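PathHunter beta-arrestin assay in DiscoveRx D2 cells. Compounds were added with an EC20 of dopamine (50 nM final) for 90 min at 37 deg C. Luminescence was read 1 h after detection reagent, with 57 uM dopamine as the EC100 control.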
D2 antag: D2 dopamine receptor (human) antagonism; P14416; HEK293 TREx D2 cells, calcium flux, dopamine EC80; inhibition, % at 10 µM; 2% of 340,000 active; in the data active means inhibition above about 30%; inactive means below that, where a call was filed; further: 0% is about no effect
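HEK293 T-REx D2 cells, tet-induced, calcium dye no-wash. Cpd pintool add, 180 s kinetic, then EC80 DA, 180 s kinetic. Ca flux read.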
D2 PAM-2: positive allosteric modulators of human D2 dopamine receptor | potentiation, % at 10 µM | 0.34% of 340,000 active | AID 485347 | P14416 | HEK293 T-REx D2, calcium flux, EC20 dopamine potentiation;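 active means potentiation over 3 SD above the plate norm, cut at about 30% in these data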; further: 0% is about no effect
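Tetracycline-induced HEK293 T-REx cells force-coupled to calcium signalling expressed D2; compounds were pin-added after a 10 s baseline, read kinetically 180 s, then an EC20 dopamine challenge followed with a further 180 s calcium read.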
D2 ag-1: agonists of human D2 dopamine receptor (beta-arrestin); P14416; DiscoveRx PathHunter D2 beta-arrestin, luminescence, 90 min; 100% = 57 uM dopamine signal; activation, % (no concentration beside the values); 0.084% of 360,000 active; AID 624465; in the data active means activation above about 40%; inconclusive means between about 15% and that limit
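Agonist mode: compounds alone added to overnight-plated D2 PathHunter cells for 90 min at 37 C, with 57 uM final dopamine (EC100) defining full response. Beta-arrestin recruitment detected by chemiluminescent reagent, read after 1 h at ambient temperature.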
D2 ag-2: activates the human D2 dopamine receptor; HEK293 T-REx D2 cells, calcium flux agonist mode; P14416; 0.53% of 340,000 active; activation, % at 2 µM;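 active means activation over 3 SD above normal in the single-dose calcium agonist read, cut at about 30% in these data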; further: 0% is about no effect
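Tetracycline-induced HEK293 Trex cells with D2 receptor force-coupled to calcium signaling, plated overnight at 30 C and loaded with no-wash calcium dye. Calcium flux read kinetically for 180 s after compound addition; responses flag agonists.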
Starred values were filed as active, the others as inactive; i = inactive; ? = inconclusive; · = no result shown. Hits are enriched below; roughly 2.5% of the tested compounds scored in any of these assays.

SMILES	Apoferritin bind	D2 PAM-1	D2 antag	D2 PAM-2	D2 ag-1	D2 ag-2
OC(CNCC1COc2ccccc2O1)COc1ccc(Cl)cc1 (configuration not stated)	?	-3.6	104.5*	-18.9	-2.1	33.2*
Fc1ccc(-c2nc3ccc(Cl)cn3c2Cc2cccc(Cl)c2)cc1	·	-4.5	·	·	-2.4	·
Cc1cc(C)c2c(n1)nn1c(NCCCn3ccnc3)cc(C)nc21	112.8%	·	-16.7	33.8*	·	0.3
Cn1c(=O)cc(OCCCC(=O)NCCCN2CCN(Cc3ccccc3)CC2)c2ccccc21	-13.7%	-19.0	-23.0	-14.3	-2.1	-0.7
COc1cccc(C(=O)NCC(=O)N2CCC3(CC2)NCCc2[nH]cnc23)c1OC	-5.2%	-3.4	30.4*	3.8	-1.2	0.5
Fc1cccc2sc(Nc3nnc(-c4ccccc4)o3)nc12	1.3%	-21.5	43.1*	-7.1	-5.5	0.6
O=C(C1CCCO1)N1CCN(C(=S)Nc2ccc(F)cc2)CC1 (configuration not stated)	6.4%	-4.3	41.0*	0.6	1.8	1.4
CCc1cc(=O)oc2cc(OCC(=O)N3CC[C@@]4(O)CCCC[C@H]4C3)ccc12	-15.2%	-28.4	6.8	12.8	-9.7	0.1
Cc1cccnc1NC(=O)c1ccc(Br)o1	·	-13.0	-6.5	10.0	1.5	0.2
CN1C(C(=O)NCc2cccc(C(F)(F)F)c2)CC2Cn3c(nc4cc5ccccc5cc43)C21 (configuration not stated)	-9.4%	-2.6	42.6*	7.3	-0.1	0.5
Fc1ccc(-c2noc3ncnc(N4CCN(c5ccccc5)CC4)c23)cc1	7.3%	·	·	-0.5	·	-0.2
Oc1ccc(Cl)cc1CNCC1CCCO1 (configuration not stated)	-15.5%	-14.5	-18.9	3.5	-6.2	0.3
CCCCNC(=O)CCC(=O)Nc1ccc2nc(N3CCN(C)CC3)cc(C)c2c1	-6.8%	-10.4	-7.9	7.4	-4.6	-0.2
N#CC(C(=O)NC1CCCCC1)c1nc2ccccc2nc1N1CCOCC1 (configuration not stated)	-11.6%	·	-1.4	-1.9	·	-0.6
CCCCCCCNC(=O)COc1ccc2c(c1)C(=O)CC(C)(C)O2	182.0%	-13.1	29.5	7.1	-1.4	-0.5
Nc1ccc(C23CC4CC(CC(O)(C4)C2)C3)cc1	14.1µM*	4.0	19.7	-7.6	-0.2	-0.2
COc1cccc(S(=O)(=O)N2CCN(c3ccccc3F)CC2)c1	-5.3%	-10.6	0.0	-1.7	0.1	0.1
COc1cc2nc(CN(C)CC(=O)Nc3ccc(N4CCOCC4)cc3)[nH]c(=O)c2cc1OC	-16.2%	-2.2	-8.4	2.8	-2.4	0.5
Cc1cccc(C)c1OCCN1C(=O)NC(C)(c2ccccc2)C1=O (configuration not stated)	-2.1%	-5.7	-7.6	38.8*	-5.1	1.2
Fc1c(F)c(F)c(N/N=C/c2c[nH]c3ccccc23)c(F)c1F	?	60.2*	-7.0	13.5	?	0.2
O=C(Cn1c(-c2cccs2)cc2cc(F)ccc21)N1CCCCC1	-7.9%	·	·	·	·	1.0
O=C(CNCc1ccccn1)Nc1cc(S(=O)(=O)N2CCCCC2)ccc1Cl	-7.3%	-11.7	2.7	-17.3	?	27.6
COc1ccc(C(C(=O)NCC2CCCO2)N(C(=O)CNC(=O)c2ccco2)c2cc(C)cc(C)c2)cc1OC (configuration not stated)	-5.2%	-6.4	-21.3	34.1*	0.2	0.1
CN(c1ccccc1)S(=O)(=O)c1ccc(C(=O)NCc2ccco2)cc1	·	-31.5	9.9	15.4	1.0	-0.5
N#CCO/N=C/C(=O)Nc1ccc(F)cc1F	-8.2%	-2.6	53.2*	5.8	-3.6	-0.8
SMILES	Apoferritin bind	D2 PAM-1	D2 antag	D2 PAM-2	D2 ag-1	D2 ag-2
CN(C)c1ccc(C(=O)NCc2ccc3c(c2)CCO3)cc1	6.9%	-5.8	-10.0	-12.6	-2.5	0.8
COc1ccc(C)cc1NC(=O)Cn1c(=O)cc(C)c2c(C)nn(C)c21	-8.0%	·	·	16.0	·	0.8
Cc1ccc(-c2nc(SCC(=O)NCC3CCCO3)c3c(=O)n(C)c(=O)n(C)c3n2)cc1 (configuration not stated)	-4.1%	·	·	-0.9	·	-0.1
Cc1[nH]c2ccc(C(=O)NCCCN(C)C3CCCCC3)cc2c1C	-13.0%	-40.1	34.0*	-26.6	-5.2	-0.3
COc1ccc([C@H]2[C@H](C(=O)C(C)(C)C)N3N=Cc4ccccc4C3[C@]23N=C(c2ccccc2)OC3=O)cc1OC (some centres not stated)	?	58.0*	23.6	-1.2	7.3	0.7
Cc1cccc(N(CC(=O)NCCSc2nc3ccccc3s2)S(=O)(=O)c2ccccc2)c1	-8.3%	·	0.0	8.6	·	0.4
Cn1c(SCC(=O)Nc2ccc3c(c2)CCC3)nnc1C1CC1	·	-16.2	-9.1	-10.9	-1.9	-0.4
CC1CCN(CCCCOc2cccc(C(C)C)c2)CC1	-1.6%	-11.9	58.2*	-29.3	-0.4	-0.3
CCN1/C(=C/C=C/c2oc3ccc4ccccc4c3[n+]2CC)Oc2ccc3ccccc3c21	?	0.4	6.6	-4.3	3.3	44.9*
CC(=O)Nc1ccc(N2Cc3ccccc3C2)cc1	-21.7%	51.6*	-2.2	0.9	7.3	1.3
CCCCCC(=O)Nc1cc(N(C)C)nc2ccccc12	2.8%	-20.6	35.2*	-12.1	-9.1	-1.3
CC1(C)C(c2ccccc2)=[N+]([O-])C2(CCCCC2=O)N1O (configuration not stated)	-3.8%	21.4	33.4*	4.4	6.1	-0.5
CCCCNC(=S)NC(=O)c1ccc(Cl)cc1Cl	?	6.8	7.5	-3.7	-2.4	0.4
CCC(C)(C)NC(=O)C(c1ccc(F)cc1)N(Cc1ccco1)C(=O)c1snc(C(N)=O)c1N (configuration not stated)	2.6%	-2.8	-9.0	-11.7	1.4	0.4
Cc1ccc2c(c1)C1(C(=O)N2C)N2CC3(C)CN1CC(C)(C2)C3=O (configuration not stated)	-7.1%	-2.3	-3.4	33.3*	-2.3	0.9
CCCn1c2ccccc2c2nnc(SCC(=O)OC)nc21	-22.6%	-2.3	-23.6	13.5	-3.1	0.4
Cc1noc(C)c1-c1ccc2ncnc(NCc3ccccc3)c2c1	-12.8%	·	·	·	·	·
CSc1nc(-c2ccccc2F)c(C#N)c(=O)n1C	-15.1%	-0.6	8.3	0.6	1.1	-0.3
COc1ccc(OC)c(NC(=O)NCc2ccc(F)cc2)c1	-0.4%	-18.2	38.9*	-16.1	-0.1	0.8
CCOc1cc(/C=N/NC(=O)c2nnn(-c3nonc3N)c2C)ccc1OCc1ccc(F)cc1	-7.1%	0.6	-6.7	8.8	7.8	0.7
COc1cccc(CC(=O)Nc2nc(-c3cccnc3)cs2)c1	2.9%	1.0	-5.0	7.6	2.9	-0.7
COc1cc(OC)c(CNC2CCCCCC2)cc1Br	-4.7%	-13.1	48.7*	-2.0	-6.4	-0.9
N#Cc1nc(COc2ccccc2Cl)oc1NCc1cccnc1	-2.1%	3.8	40.5*	3.6	0.8	-0.6
Cc1cc(C(=O)O)ccc1-c1ccc(/C=N/n2cnnc2)o1	1.1%	2.2	-6.2	-2.2	6.1	0.3
